{"source": "PubChem BioAssay", "data": [{"test": "small-molecule microarray binders of probe aWnt5a, primary screen, biochemical, biotinylated probe, 635/667 nm fluorescence (AID 1113);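 note: score merges 667 nm fluorescence intensity with signal-to-noise per printed feature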", "details": "higher = more signal", "values": [{"smiles": "CCCNC(=O)[C@@H]1c2ccccc2C(=O)N(Cc2ccc(OC(F)(F)F)cc2)[C@H]1c1ccc(CO)cc1", "composite z-score": 0.0077}, {"smiles": "O=C1OCCC=C[C@H]2OC34C=CCN(Cn5nnc6ccccc65)C(=O)[C@H]3N(CCCO)C(=O)[C@@H]4C12", "note": "(stereo partly specified)", "composite z-score": -0.112}, {"smiles": "CCOC(=O)C[C@H]1[C@H](OC(=O)c2ccc(-c3ccccc3)cc2)[C@@H](NC(=O)CC(C)C)c2cc(OCCCO)ccc2N1C(=O)c1ccc2ccccc2n1", "composite z-score": -0.0678}, {"smiles": "COCCOC(=O)N1C(=O)[C@@]2(c3cc(C#CC4=CCCCC4)ccc31)[C@H](c1ccccc1OCCO)N1[C@H](c3ccccc3)[C@H](c3ccccc3)OC(=O)[C@H]1[C@@H]2C(=O)NC[C@H](O)c1ccccc1", "composite z-score": 0.0839}, {"smiles": "COCCCNC(=O)[C@@]1(Sc2ccc(C)cc2)CC(=O)N(C2Cc3ccccc3C2)[C@@H]1c1ccc(CO)cc1", "composite z-score": -0.227}, {"smiles": "COc1cc2c(cc1O)C(c1ccc(CN3CCCC3)cc1)N(Cc1cc3c(cc1Br)OCO3)CC2", "note": "(stereo unspecified)", "composite z-score": -0.109}, {"smiles": "CC(C)(C)OC(=O)CC[C@@]1(C(=O)NCC(O)CO)N=C(c2ccc(OCCCO)cc2)O[C@@H]1c1ccccc1CN=[N+]=[N-]", "note": "(stereo partly specified)", "composite z-score": -0.124}, {"smiles": "Cc1ccc(S[C@]2(C(=O)NCCN3CCOCC3)CC(=O)N(Cc3ccccc3Cl)[C@@H]2c2ccc(CO)cc2I)cc1", "composite z-score": 0.522}, {"smiles": "CC1CC/C=C\\[C@H]2OC34C=CCN(C(C)(C)C)C(=O)[C@H]3N(CCCCCO)C(=O)[C@@H]4C2C(=O)O1", "note": "(stereo partly specified)", "composite z-score": -0.199}, {"smiles": "COc1ccc(CCNC(=O)[C@@]2(c3ccc([N+](=O)[O-])cc3)CC(=O)N(C3CCCCC3)[C@@H]2c2ccc(CO)cc2)cc1", "composite z-score": -0.0341}, {"smiles": "COCCOC(=O)N1C(=O)[C@@]2(c3cc(C#CCNC(N)=O)ccc31)[C@H](C(N)=O)[C@H]1C(=O)O[C@H](c3ccccc3)[C@H](c3ccccc3)N1[C@@H]2c1ccccc1OCCO", "composite z-score": -0.129}, {"smiles": "COC(=O)[C@@H]1N=C(c2ccc(OCCCO)cc2)O[C@@H]1C", "composite z-score": -0.148}, {"smiles": "O=C(c1ccccc1)N1C(=O)[C@]2(Cc3ccccc31)N=C(c1ccc(OCCCO)cc1)O[C@@H]2c1ccccc1", "composite z-score": -0.0758}, {"smiles": "O=C(NCCN1CCOCC1)[C@@H]1c2ccccc2C(=O)N(C2Cc3ccccc3C2)[C@H]1c1ccc(CO)cc1", "composite z-score": -0.23}, {"smiles": "CCCCC(CC)C(O)C1C=CC2C(=O)N(C)C(=O)C2N1Nc1ccccc1", "note": "(stereo unspecified)", "composite z-score": -0.0721}, {"smiles": "CC[C@@H]1C=C(C(=O)O)[C@H](c2ccc(C#N)cc2)N1S(=O)(=O)c1ccc(C)cc1", "composite z-score": 0.0136}, {"smiles": "[N-]=[N+]=Nc1ccccc1C[C@@]1(C(N)=O)N=C(c2ccc(OCCCO)cc2)O[C@@H]1c1ccccc1N=[N+]=[N-]", "composite z-score": -0.132}, {"smiles": "C=CC[C@@H](OC(=O)Nc1ccc(SC)cc1)c1ccc(O)c(F)c1", "composite z-score": -0.0991}, {"smiles": "CS(=O)(=O)CCOC(=O)C1=CC(c2ccc(CO)cc2)=CC(C2CC2)N(Cc2sc3ccccc3c2Cl)C=C1C(=O)OCCS(C)(=O)=O", "note": "(stereo unspecified)", "composite z-score": -0.0685}, {"smiles": "CCOC(=O)C[C@H]1[C@H](OC(=O)c2ccccc2-c2ccccc2)[C@@H](NC(=O)c2ccc3ccccc3n2)c2cc(OCCCO)ccc2N1C(=O)Cc1ccc(OC)cc1", "composite z-score": -0.124}, {"smiles": "CCOC(=O)C1=C[C@@H](C(C)(C)C)N(S(=O)(=O)c2ccc(C)cc2)[C@H]1c1cccc2ccccc12", "composite z-score": -0.0478}, {"smiles": "Cc1ccc(S[C@]2(C(=O)O)CC(=O)N(C3CCCCC3)[C@@H]2c2ccc(CO)cc2I)cc1", "composite z-score": -0.113}, {"smiles": "COc1ccc([Si](C)(C)[C@@H]2[C@@H](CCO)O[C@]3(C(=O)N(Cc4ccccc4)c4ccc(N5C(=O)c6cccc7cccc5c67)cc43)[C@H]2C)cc1", "composite z-score": -0.251}, {"smiles": "O=C(Cc1ccccc1)[C@H]1C2C=CCCC(c3ccccc3)=C2CN1Cc1ccccc1", "note": "(stereo partly specified)", "composite z-score": -0.0566}, {"smiles": "COc1ccccc1CN1C(=O)c2ccccc2[C@](Cc2ccccc2I)(C(=O)O)[C@@H]1c1ccc(CO)cc1", "composite z-score": -0.123}, {"smiles": "Cc1cc(C)c(C(O)C2C=CC3C(=O)N(c4ccccc4)C(=O)C3N2Nc2ccccc2F)c(C)c1", "note": "(stereo unspecified)", "composite z-score": 0.184}, {"smiles": "CN(C)c1ccc(C(O)C2C=CC3C(=O)NC(=O)C3N2Nc2ccccn2)cc1", "note": "(stereo unspecified)", "composite z-score": -0.13}, {"smiles": "C[N+](C)(C)CCCC[C@@H]1NC(=O)[C@@H]2C[C@H](C(=O)NCCCCCCN)[C@H](c3cccc(OCCO)c3)N2C1=O", "composite z-score": 0.095}, {"smiles": "CCN(CC)c1ccc(N2CC=CC34O[C@@H]5/C=C\\CCCOC(=O)C5[C@H]3C(=O)N(C(C)CO)[C@@H]4C2=O)cc1", "note": "(stereo partly specified)", "composite z-score": -0.0405}, {"smiles": "CCCCC=C[C@@H](NC(=O)OCc1ccccc1Cl)c1ccccc1", "composite z-score": 1.08}, {"smiles": "CCCN1C(=O)[C@]2(Cc3ccccc31)N=C(c1ccc(OCCCO)cc1)O[C@@H]2c1ccccc1", "composite z-score": 0.0427}]}]}
